# Values joined by “and” are separate entries in the source; they are usually repeats but may differ in a detail not shown here. Identical values can stand only once. Values without a mark were called inactive. Results filed as inconclusive are left out. A call without a number means that no potency is given here. Active and inactive are the calls of the source. Unless noted, calls come from the whole dose curve; as a rule, active = well fitted curve in the direction sought with a large enough effect; inconclusive = small, poorly fitted or top-dose-only effect, or another doubt; inactive = no such curve, though single readings can be large; an effect the other way counts as inactive or inconclusive.
# Key:
# MKL-2 = assay: qHTS assay to identify novel small-molecules to repurpose for Merkel cell carcinoma treatment (AID 1296009); conditions: MCC and control cell lines, CellTiter-Glo viability, 72 h; series mostly up to 46 µM; note: nearly all actives have a fitted effect of over 60% in size
# How it was run: (§1)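 Cell viability, measured as CellTiter-Glo luminescence, was normalized between DMSO and no-cell wells. The cells had been exposed to 8- or 11-point compound dilutions for 72 hr at 37 degree celsius.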
# UISO = assay: as above; conditions: MCC and control cell lines, CellTiter-Glo viability, 72 h; series mostly up to 46 µM
# How it was run: as §1
# WaGa = assay: as above; conditions: MCC and control cell lines, CellTiter-Glo viability, 72 h; series mostly up to 46 µM
# How it was run: as §1
# C33A = assay: Primary qHTS to identify gynecologic anti-cancer compounds using libraries of approved drugs and bioactive compounds (AID 1345084); conditions: Gynecologic cancer cell panel viability, ATPlite luminescence, 48 h; series mostly up to 57.5 µM; note: nearly all actives have a fitted effect of over 55% in size
# How it was run: (§2)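 Luminescence from the ATPlite ATP-monitoring reagent indicates viable cell number; lower signal means cytotoxicity. Cells received compound 16 h after seeding and were exposed for 48 h across five concentrations.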
# CAOV3 = assay: as above; conditions: Gynecologic cancer cell panel viability, ATPlite luminescence, 48 h; series mostly up to 57.5 µM
# How it was run: as §2
# CASKI = assay: as above; conditions: Gynecologic cancer cell panel viability, ATPlite luminescence, 48 h; series mostly up to 57.5 µM
# How it was run: as §2
# Es-2 = assay: as above; conditions: Gynecologic cancer cell panel viability, ATPlite luminescence, 48 h; series mostly up to 57.5 µM
# How it was run: as §2
# HeLa = assay: as above; conditions: Gynecologic cancer cell panel viability, ATPlite luminescence, 48 h; series mostly up to 57.5 µM
# How it was run: as §2
# Hek293T = assay: as above; conditions: Gynecologic cancer cell panel viability, ATPlite luminescence, 48 h, control line for the selectivity index; series mostly up to 57.5 µM
# How it was run: as §2
# JEG-3 = assay: as above; conditions: Gynecologic cancer cell panel viability, ATPlite luminescence, 48 h; series mostly up to 57.5 µM
# How it was run: as §2
# PA-1 = assay: as above; conditions: Gynecologic cancer cell panel viability, ATPlite luminescence, 48 h; series mostly up to 57.5 µM
# How it was run: as §2
# SKOV3 = assay: as above; conditions: Gynecologic cancer cell panel viability, ATPlite luminescence, 48 h; series mostly up to 57.5 µM
# How it was run: as §2
# Tov-21-G = assay: as above; conditions: Gynecologic cancer cell panel viability, ATPlite luminescence, 48 h; series mostly up to 57.5 µM
# How it was run: as §2
# Tov112D = assay: as above; conditions: Gynecologic cancer cell panel viability, ATPlite luminescence, 48 h; series mostly up to 57.5 µM
# How it was run: as §2
# [1] = Drug repurposing screens with cells derived from glioblastoma tumor samples (AID 1345199); conditions: GBM patient neurospheres viability, ATP luminescence, 48 h; note: nearly all actives have a fitted effect of over 40% in size; note: potency is the fitted concentration of half-maximal effect
# How it was run: (§3)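 Primary testing used CD133+ neurospheres from four GBM patients, seven concentrations, 48 h exposure and ATP-based viability; confirmation added three slower-growing patient lines.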
# astro = assay: as above; conditions: viability, ATP luminescence, 48 h; series mostly up to 45.9 µM
# How it was run: as §3
# OV90 = assay: Primary qHTS to identify gynecologic anti-cancer compounds using libraries of approved drugs and bioactive compounds (AID 1345084); conditions: Gynecologic cancer cell panel viability, ATPlite luminescence, 48 h; series mostly up to 57.5 µM; note: nearly all actives have a fitted effect of over 55% in size
# How it was run: as §2
# [2] = target: Nuclear receptor subfamily 1 group I member 2 (Rattus norvegicus) (UniProt Q9R1A7); assay: qHTS assay for small molecule activators of the rat pregnane X receptor (rPXR) signaling pathway (AID 651751; call rule not given here); conditions: rPXR reporter cells, luciferase (One-Glo), 24 h
# Nuclear receptor subfamily 1 group I member 2 (Rattus norvegicus), sequence (Q9R1A7 whole entry, looked up): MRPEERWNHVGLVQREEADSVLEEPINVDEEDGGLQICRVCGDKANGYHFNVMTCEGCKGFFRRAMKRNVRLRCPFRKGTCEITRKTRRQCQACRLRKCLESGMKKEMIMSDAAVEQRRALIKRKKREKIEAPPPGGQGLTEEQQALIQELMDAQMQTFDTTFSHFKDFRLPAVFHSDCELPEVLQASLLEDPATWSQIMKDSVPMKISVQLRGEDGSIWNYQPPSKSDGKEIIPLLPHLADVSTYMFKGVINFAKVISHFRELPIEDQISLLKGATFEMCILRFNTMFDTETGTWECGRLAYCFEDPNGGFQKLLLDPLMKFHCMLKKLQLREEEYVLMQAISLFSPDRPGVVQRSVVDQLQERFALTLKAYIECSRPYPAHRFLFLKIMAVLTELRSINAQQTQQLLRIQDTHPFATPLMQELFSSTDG
# [3] = qHTS assay for small molecule activators of the human pregnane X receptor (PXR) signaling pathway (AID 720659; call rule not given here)
# [4] = at 45.9 µM (top of the series), tumour line B
# [5] = at 45.9 µM (top of the series), tumour line D
# [6] = at 46 µM (top of the series), tumour line A
# [7] = at 91.6 µM (top of the series), tumour line B
# [8] = at 91.6 µM (top of the series), tumour line D
compound,measurement,setting,value
NC(=O)CS(=O)C(c1ccccc1)c1ccccc1 (stereo not drawn),Potency,MKL-2,inactive
same,Potency,UISO,inactive
same,Potency,WaGa,inactive
same,Potency,C33A,inactive
same,outcome,CAOV3,inactive
same,outcome,CASKI,inactive
same,Potency,Es-2,inactive
same,Potency,HeLa,inactive
same,outcome,Hek293T,inactive
same,outcome,JEG-3,inactive
same,Potency,PA-1,inactive
same,outcome,SKOV3,inactive
same,Potency,Tov-21-G,inactive
same,Potency,Tov112D,inactive
same,"activity, negative = cell killing",[1]; [4],-12.2%
same,"activity, negative = cell killing",[1]; [5],-18.4%
same,"activity, negative = cell killing",[1]; [6],-9.02%
same,Potency,astro,inactive
CN1CC[C@]23c4c5ccc(O)c4O[C@H]2[C@@H](O)CC[C@H]3[C@H]1C5,Potency,MKL-2,inactive
same,Potency,UISO,inactive
same,Potency,WaGa,inactive
same,Potency,C33A,inactive
same,outcome,CAOV3,inactive
same,outcome,CASKI,inactive
same,Potency,Es-2,inactive
same,Potency,HeLa,inactive
same,outcome,Hek293T,inactive
same,outcome,JEG-3,inactive
same,Potency,OV90,inactive
same,Potency,PA-1,inactive
same,outcome,SKOV3,inactive
same,Potency,Tov-21-G,inactive
same,Potency,Tov112D,inactive
same,"activity, negative = cell killing","[1]; at 91.6 µM (top of the series), tumour line A",-29.5%
same,"activity, negative = cell killing",[1]; [7],-3.58%
same,"activity, negative = cell killing",[1]; [8],-23.6%
same,Potency,astro,inactive
O=C(O)CCCc1ccc(N(CCCl)CCCl)cc1,Potency,MKL-2,inactive
same,Potency,UISO,inactive
same,Potency,WaGa,inactive
same,Potency,C33A,inactive
same,outcome,CAOV3,inactive
same,outcome,CASKI,inactive
same,Potency,Es-2,inactive
same,Potency,HeLa,inactive
same,outcome,Hek293T,inactive
same,outcome,JEG-3,inactive
same,Potency,OV90,inactive
same,Potency,PA-1,inactive
same,outcome,SKOV3,inactive
same,Potency,Tov-21-G,inactive
same,Potency,Tov112D,inactive
same,"activity, negative = cell killing",[1]; [4],-11.3%
same,"activity, negative = cell killing",[1]; [5],-13.2%
same,Potency,astro,inactive
same,max response,[2],4.32% and -0.624%
same,outcome,[3],inactive
COc1c2c(cc3c1OCO3)CCN(C)C2,Potency,MKL-2,inactive
same,Potency,UISO,inactive
same,Potency,WaGa,inactive
same,Potency,C33A,inactive
same,outcome,CAOV3,inactive
same,outcome,CASKI,inactive
same,Potency,Es-2,inactive
same,Potency,HeLa,inactive
same,outcome,Hek293T,inactive
same,outcome,JEG-3,inactive
same,Potency,OV90,inactive
same,Potency,PA-1,inactive
same,outcome,SKOV3,inactive
same,Potency,Tov-21-G,inactive
same,Potency,Tov112D,inactive
same,"activity, negative = cell killing","[1]; at 21.2 µM (top of the series), tumour line B",-1.01%
same,"activity, negative = cell killing","[1]; at 21.2 µM (top of the series), tumour line D",-13.1%
same,Potency,astro,inactive
CCC1(c2ccc(N)cc2)CCC(=O)NC1=O (stereo not drawn),Potency,MKL-2,inactive
same,Potency,UISO,inactive
same,Potency,WaGa,inactive
same,Potency,C33A,inactive
same,outcome,CASKI,inactive
same,Potency,Es-2,inactive
same,Potency,HeLa,inactive
same,outcome,Hek293T,inactive
same,outcome,JEG-3,inactive
same,Potency,OV90,inactive
same,Potency,PA-1,inactive
same,outcome,SKOV3,inactive
same,Potency,Tov-21-G,inactive
same,Potency,Tov112D,inactive
same,"activity, negative = cell killing",[1]; [4],-18.5%
same,"activity, negative = cell killing",[1]; [5],-18.3%
CCC1(CC)C(=O)C=CNC1=O,Potency,MKL-2,inactive
same,Potency,UISO,inactive
same,Potency,WaGa,inactive
same,Potency,C33A,inactive
same,outcome,CASKI,inactive
same,Potency,Es-2,inactive
same,Potency,HeLa,inactive
same,outcome,Hek293T,inactive
same,outcome,JEG-3,inactive
same,Potency,OV90,inactive
same,Potency,PA-1,inactive
same,outcome,SKOV3,inactive
same,Potency,Tov-21-G,inactive
same,Potency,Tov112D,inactive
same,"activity, negative = cell killing",[1]; [4],-5.96%
same,"activity, negative = cell killing",[1]; [5],-8.64%
same,"activity, negative = cell killing",[1]; [6],-23.7%
C=CCN1C[C@H](C)N([C@H](c2ccc(C(=O)N(CC)CC)cc2)c2cccc(OC)c2)C[C@H]1C,Potency,MKL-2,inactive
same,Potency,UISO,inactive
same,Potency,WaGa,inactive
same,Potency,C33A,inactive
same,outcome,CASKI,inactive
same,Potency,Es-2,inactive
same,Potency,HeLa,inactive
same,outcome,Hek293T,inactive
same,outcome,JEG-3,inactive
same,Potency,OV90,inactive
same,Potency,PA-1,inactive
same,outcome,SKOV3,inactive
same,Potency,Tov-21-G,inactive
same,Potency,Tov112D,inactive
same,"activity, negative = cell killing",[1]; [4],-27.6%
same,Potency,[1]; tumour line A,7.08 µM (active)
CCN[C@@H](C)Cc1ccccc1,Potency,MKL-2,inactive
same,Potency,UISO,inactive
same,Potency,WaGa,inactive
same,Potency,C33A,inactive
same,outcome,CASKI,inactive
same,Potency,Es-2,inactive
same,Potency,HeLa,inactive
same,outcome,Hek293T,inactive
same,outcome,JEG-3,inactive
same,Potency,OV90,inactive
same,Potency,PA-1,inactive
same,outcome,SKOV3,inactive
same,Potency,Tov-21-G,inactive
same,Potency,Tov112D,inactive
same,"activity, negative = cell killing","[1]; at 108 µM (top of the series), tumour line B",-6.22%
same,"activity, negative = cell killing","[1]; at 108 µM (top of the series), tumour line D",-20.9%
CCN[C@H](C)Cc1cccc(C(F)(F)F)c1,Potency,MKL-2,inactive
same,Potency,UISO,inactive
same,Potency,WaGa,inactive
same,Potency,C33A,inactive
same,outcome,CAOV3,inactive
same,outcome,CASKI,inactive
same,Potency,Es-2,inactive
same,Potency,HeLa,inactive
same,outcome,Hek293T,inactive
same,outcome,JEG-3,inactive
same,Potency,OV90,inactive
same,Potency,PA-1,inactive
same,outcome,SKOV3,inactive
same,Potency,Tov-21-G,inactive
same,Potency,Tov112D,inactive
same,"activity, negative = cell killing",[1]; [7],-5.97%
same,"activity, negative = cell killing",[1]; [8],-5.78%
same,Potency,astro,inactive
CCOC(=O)CC(SP(=S)(OC)OC)C(=O)OCC (stereo not drawn),Potency,MKL-2,inactive
same,Potency,UISO,inactive
same,Potency,WaGa,inactive
same,Potency,C33A,inactive
same,outcome,CAOV3,inactive
same,outcome,CASKI,inactive
same,Potency,Es-2,inactive
same,Potency,HeLa,inactive
same,outcome,Hek293T,inactive
same,outcome,JEG-3,inactive
same,Potency,OV90,inactive
same,Potency,PA-1,inactive
same,outcome,SKOV3,inactive
same,Potency,Tov-21-G,inactive
same,Potency,Tov112D,inactive
same,"activity, negative = cell killing",[1]; [4],-14.8%
same,"activity, negative = cell killing",[1]; [6],-27.3%
same,"activity, negative = cell killing",[1]; [7],-2.57%
same,"activity, negative = cell killing",[1]; [8],-14%
same,max response,[2],-0.753% and 0.726% and 3.47%
same,outcome,[3],inactive
CC(C)c1cccc(C(C)C)c1O,Potency,MKL-2,inactive
same,Potency,UISO,inactive
same,Potency,WaGa,inactive
same,Potency,C33A,inactive
same,outcome,CAOV3,inactive
same,outcome,CASKI,inactive
same,Potency,Es-2,inactive
same,Potency,HeLa,inactive
same,outcome,Hek293T,inactive
same,outcome,JEG-3,inactive
same,Potency,OV90,inactive
same,Potency,PA-1,inactive
same,outcome,SKOV3,inactive
same,Potency,Tov-21-G,inactive
same,Potency,Tov112D,inactive
same,"activity, negative = cell killing",[1]; [4],6.49%
same,"activity, negative = cell killing",[1]; [5],2.93%
same,"activity, negative = cell killing",[1]; [6],-26.1%
same,Potency,astro,inactive
same,max response,[2],-2.57%
CC(C)C[C@H](CN)CC(=O)O,Potency,MKL-2,inactive
same,Potency,UISO,inactive
same,Potency,WaGa,inactive
same,"activity, negative = cell killing",[1]; [4],2.42%
same,"activity, negative = cell killing",[1]; [5],-14.3%
same,"activity, negative = cell killing",[1]; [6],-19.6%
COC(=O)C(Cl)C(=O)OC,Potency,MKL-2,inactive
same,Potency,UISO,inactive
same,Potency,WaGa,inactive
same,Potency,C33A,inactive
same,outcome,CASKI,inactive
same,Potency,Es-2,inactive
same,Potency,HeLa,inactive
same,outcome,Hek293T,inactive
same,outcome,JEG-3,inactive
same,Potency,OV90,inactive
same,Potency,PA-1,inactive
same,outcome,SKOV3,inactive
same,Potency,Tov-21-G,inactive
same,Potency,Tov112D,inactive
same,"activity, negative = cell killing",[1]; [4],-9.36%
same,"activity, negative = cell killing",[1]; [5],-17%
same,"activity, negative = cell killing",[1]; [6],-23.7%
same,Potency,astro,inactive
